Common to all, as to assay: NCI-60 one-dose screen, 48 h (100 = growth as untreated, 0 = no growth, -100 = all killed)
Holding throughout (conditions): 10 µM unless noted

Assay [1] concerns SR leukemia.
Assay [2] relates to RPMI-8226 leukemia.
The test system of assay [3] is OVCAR-8 ovarian.
For assay [4], the system named is OVCAR-5 ovarian.
The test system of assay [5] is OVCAR-4 ovarian.
The subject of assay [6] is SK-OV-3 ovarian.
Assay [7] concerns IGROV1 ovarian.
Assay [8] relates to OVCAR-3 ovarian.
For assay [9], the system named is HS 578T breast.
Assay [10] relates to NCI/ADR-RES ovarian.
The subject of assay [11] is T-47D breast.
Assay [12] has as its system BT-549 breast.
In assay [13] the test system is MDA-MB-435 melanoma.
Assay [14] has as its system SW-620 colon.
Assay [15] relates to MCF7 breast.
Assay [16] has as its system HCT-116 colon.
Assay [17] deals with HCC-2998 colon.
Assay [18] concerns KM12 colon.

Compounds without any hit were thinned out: in the full panel of roughly 83,000, 20% have a hit.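 96-well plates, one dose, 48 hours. Percent growth reported; active if below 10.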 Unmarked numbers belong to inactive results. The source made the active and inactive calls.

In the case of `Cc1ccc(-n2c3c(c(-c4ccccc4)c2-c2ccccc2)C2=NCCN2C=N3)cc1`, the growth is 80% in assay [1]; 77.8% in assay [2]; 75.2% in assay [3]; 103% in [4]; 78.5% in assay [5]; 94.7% in [6]. Moreover, the growth in assay [7] is 62.6%; in assay [8], 90.5%; in assay [9], 94.8%; in [10], 100%; in assay [11], 72.7%; in [12] it was 107%. For the same compound, the growth in assay [13] is 97.8%; in assay [14], 89.9%; in [15], 86.8%; in assay [16], 76.5%; in [17], 108%; in assay [18], 90.5%.
On to `C=C(C)[C@@H]1CC[C@]2(C(=O)N3CCN(C)CC3)CC[C@]3(C)[C@H](CC[C@@H]4[C@@]5(C)CC[C@H](O)C(C)(C)[C@@H]5CC[C@]43C)[C@@H]12`, for which the growth in [1] is -19.9% (active); in [2], -40.1% (active); in assay [3] it was -55% (active); in assay [4] it was -13.8% (active); in assay [5] it was -79.6% (active); in assay [6], 125%. Further, the growth in assay [7] was -72.6% (active); in [8], -94% (active); in assay [9] it was -46.1% (active); in assay [10] it was -42.7% (active); in assay [11] it was -73.8% (active); in assay [12], -51.8% (active). Moreover, the growth was -82.1% (active) in assay [13]; -74.8% (active) in [14]; -79.6% (active) in [15]; -98.3% (active) in assay [16]; -85.3% (active) in [17]; -80.7% (active) in [18].
`CCN1CCN(CCNc2nccc(-c3c(-c4cccc(OC)c4)nc4occn34)n2)S1(=O)=O`: the growth in assay [1] is 96.3%; in assay [2] it was 96.2%; in [3], 99.3%; in [4], 130%; in assay [5], 114%; in assay [6], 92%. Also, the growth in assay [7] is 79.9%; in [8], 107%; in assay [9], 114%; in assay [10], 109%; in assay [11] it was 76.3%; in assay [12], 111%. Moreover, the growth in assay [13] is 52.2%; in assay [14] it was 132%; in assay [15] it was 86.1%; in [16], 99.8%; in assay [17] it was 130%; in [18] it was 100%.
Consider `O=C(c1ccccc1)N1N=C(c2ccc(-n3ccc(C(F)(F)F)n3)c(F)c2)CC1c1ccc[nH]1` (centres undefined), for which the growth in assay [1] was 104%; in assay [2], 101%; in assay [3], 104%; in assay [4], 104%; in [5], 116%; in [6] it was 141%. Further, the growth in assay [7] was 108%; in assay [8] it was 116%; in [9], 107%; in assay [10], 100%; in assay [11], 90.6%; in [12], 110%. Besides, the growth was 102% in assay [13]; 108% in assay [14]; 96.4% in assay [15]; 105% in assay [16]; 112% in [17]; 104% in assay [18].
Take `COc1cc2nc(-c3ccc(C(F)(F)F)cc3)cc(OCCCN3CCOCC3)c2cc1OC`: the growth in assay [1] was 16.5%; in assay [2], 10.8%; in assay [3], 41.6%; in assay [4], 45.8%; in [5] it was 52.8%; in [6], 70.3%. Further, the growth in [7] was 36.4%; in assay [8] it was 61.6%; in assay [9] it was 54.7%; in [10], 40.4%; in assay [11], 16.2%; in assay [12] it was 30.5%. The growth in [13] was -26% (active); in assay [14] it was 25.9%; in [15] it was 44.4%; in assay [16], 15.1%; in assay [17], 43.4%; in assay [18], 27.5%.
On to `CCCCCN1C=C/C(=C\C(=O)N(C)c2ccc(OC(F)(F)F)cc2)c2ccccc21`, for which the growth in assay [1] was 100%; in [2], 94.7%; in assay [3], 95.3%; in assay [4], 100%; in assay [5], 87.6%; in [6], 90.6%. Further, the growth was 93.2% in assay [7]; 105% in [8]; 90.5% in [9]; 105% in assay [10]; 88.3% in [11]; 109% in assay [12]. The growth is 105% in [13]; 98.1% in assay [14]; 88.7% in [15]; 74.3% in assay [16]; 106% in [17]; 102% in assay [18].
Turning to `N/C(=N\C(N)=N\c1nc2ccccc2s1)c1cnccn1`, the growth is 0% (active) in assay [1]; 13.3% in [2]; 28.1% in assay [3]; 60.1% in assay [4]; 14.9% in assay [5]; 12.9% in [6]. For the same compound, the growth was -1.19% (active) in [7]; 3.95% (active) in assay [8]; 49% in [9]; 61.7% in [10]; 18.2% in assay [11]; 38.3% in [12]. Besides, the growth was 4.7% (active) in assay [13]; 11.4% in assay [14]; 11.4% in assay [15]; 8.53% (active) in [16]; 18.5% in [17]; 8.11% (active) in [18].
Consider `COC(=O)CNC(=O)[C@]12CCC(C)(C)C[C@H]1C1=CC[C@@H]3[C@@]4(C)Cc5c([nH]c6ccccc56)C(C)(C)[C@@H]4CC[C@@]3(C)[C@]1(C)CC2`, for which the growth in assay [1] is 83.3%; in assay [2], 77%; in assay [3], 85.2%; in assay [4], 95.4%; in assay [5], 77%; in assay [6] it was 82.6%. Besides, the growth in [7] is 104%; in [8], 93%; in assay [9], 87.5%; in assay [10] it was 89.6%; in assay [11] it was 57.1%; in assay [12] it was 102%. In addition, the growth in assay [13] was 97.8%; in assay [14], 88.8%; in [15], 79.9%; in assay [16], 95%; in assay [17], 103%; in assay [18], 92.3%.

Values taken from PubChem BioAssay (NCI).
